Compound activity (PubChem BioAssay)
HADH2 inhib: blocks human hydroxyacyl-CoA dehydrogenase type II; Q99714; recombinant HADH2, NADH fluorescence, beta-hydroxybutyryl-CoA; Potency, µM (titrated, usually from 57.1 µM), inactives show top-dose activity change, negative = inhibition, actives largely listed as inhibitors; actives 3.4% (n = 73,000); AID 886; further: potency means the concentration at half of the fitted maximal effect; on the % scale 0 is the no-effect control and ±100 the full control effect; nearly all actives have a fitted effect of over 60% in size
Target sequence (Q99714 whole entry, looked up, one chain of several): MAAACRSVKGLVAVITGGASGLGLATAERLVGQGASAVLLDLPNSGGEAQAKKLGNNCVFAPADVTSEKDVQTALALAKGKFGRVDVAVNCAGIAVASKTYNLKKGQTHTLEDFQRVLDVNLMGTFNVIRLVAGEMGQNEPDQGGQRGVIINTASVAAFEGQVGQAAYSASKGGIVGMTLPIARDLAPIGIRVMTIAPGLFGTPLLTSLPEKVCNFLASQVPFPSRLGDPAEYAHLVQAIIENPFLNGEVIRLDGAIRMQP
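20 nM HADH2 + cpd, 15 min RT; add 1 mM NAD+/90 uM beta-hydroxybutyryl-CoA; kinetic fluorescence 360/450 nm, 4 min. Tris-HCl pH 9.0, 0.01% Tween-20.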
A350 autofl: compound fluoresces in the Alexa 350 spectral region; Compound autofluorescence, 340/450 nm, Alexa 350 dye-equivalents; stronger effect = higher value; max dye-equivalent concentration, M; AID 590; actives 11% (n = 59,000); in the data active means max dye-equivalent concentration above about 10 nM; inconclusive means mostly about 1.1 nM to 9.6 nM
HSD17B inhib: HSD17B dehydrogenase inhibition; Q99714; recombinant HSD17B10, NADH fluorescence kinetic; Potency, µM (titrated, usually from 57.1 µM), for inactives: at the highest dose activity change, negative = inhibition, most hits filed as inhibitors; actives 7.6% (n = 75,000); AID 893;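 further: the protocol describes HADH2 (HSD17B10) and not the HSD17B4 of the title; potency means the concentration at half of the fitted maximal effect; on the % scale 0 is the no-effect control and ±100 the full control effect; nearly all actives have a fitted effect of over 70% in size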
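20 nM HADH2, pH 9.0 Tris/Tween; cpd preinc 15 min RT; start w/ 1 mM NAD+ + 90 uM b-hydroxybutyryl-CoA; kinetic fluor ex360/em450 q30s x 4 min; delta last-first.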
AID923: qHTS Assay for Allosteric/Competitive Inhibitors of Caspase-1: Spectroscopic Profiling in AFC Spectral Region | compound fluorescence, AFC spectral region (405/520 nm) | Potency, µM (series often up to 57.5 µM), for inactives: at the top dose fluorescence increase, usual class: activators | actives 1.1% (n = 75,000); further: potency means the concentration at half of the fitted maximal effect; 0% is about no effect
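Titrations up to 57 uM read every 20 sec for 3 min (405/520 nm) with 50 nM caspase 1 and 5 uM Ac-WEHD-AFC, pH 7.5 HEPES buffer. Fluorescence-vs-time intercept gave baseline, scaled against on-plate AFC standard.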
4MU fluor: 4-MU region autofluorescence | compound autofluorescence, 340/450 nm, 4-MU equivalents; stronger effect = higher value | max dye-equivalent concentration, M | actives 11% (n = 59,000); in the data active means max dye-equivalent concentration above about 10 nM; inconclusive means mostly about 1.1 nM to 9.6 nM
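Intrinsic fluorescence at 340/450 nm (ex/em) was read after 15 min at room temperature in pH 8.0, 100 mM Tris. Each compound concentration expressed as 4-MU-equivalent concentration from a six-point 4-MU standard series on each plate.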
CRE Fsk mod: modulators of forskolin-stimulated CRE signaling in CHO cells | AID 662 | CHO CRE-bla reporter (cAMP response element driving beta-lactamase), forskolin EC10, beta-lactamase ratio | Potency, µM (doses to about 38.2 µM), without a hit: at the top dose activity change, negative = inhibition, usual class: activators | actives 2.5% (n = 71,000); active means well fitted activation curve with a large enough effect in the signal ratio, with a control signal flat, not every such curve was filed as active; inconclusive means small, poorly fitted or top-dose-only effect, or effect the other way, or a change in a side signal; the % refers to the signal ratio; further: potency means the concentration at half of the fitted maximal effect; % of control where 0% means no effect
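The 460nm/530nm emission ratio after CCF4 loading defined %Activity, from which AC50 values were obtained. CRE-bla CHO cells received compound dilution series together with an EC10 level of NKH 477 for 3 hours at 37 degrees Celsius.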
* = called active by the depositor; i = inactive; ? = inconclusive; / = not tested or not shown; ! = not confirmed by another sample; [ ] = remark or other dose. Shown are actives, neighbours in structure and some others; about 14% of the full set was active somewhere. Unless noted, the call rests on the fitted dose curve; in most records, active means well fitted curve in the direction sought with a large enough effect; inconclusive means small, poorly fitted or top-dose-only effect, or another doubt; inactive means no such curve, though single readings can be large; an effect the other way counts as inactive or inconclusive.

SMILES	HADH2 inhib	A350 autofl	HSD17B inhib	AID923	4MU fluor	CRE Fsk mod
COCCNC(=O)C(c1ccco1)N(C(=O)Cn1nnc2ccccc21)c1ccc(C)cc1C (stereo not drawn)	4%	4.4e-08M*	0%	1%	4.1e-08M*	-12%
COC(=O)C/C=C/C(C)C(OCc1cccc(Br)c1)C(C)C(OC)C1CCCCC1 (stereo not drawn)	3%[11.4 µM]	/	10%[11.4 µM]	-2%[11.5 µM]	/	/
C=Cc1c(C)/c2[n-]/c1=C\c1[n-]c(c(CC)c1C)/C=c1\[n-]c3c(c1C)C(=O)C(C(=O)[O-])C=3c1[n-]c(c(C)c1CCC(=O)[O-])\C=2.[Cu].[Na+].[Na+] (stereo not drawn)	/	/	6.3µM*	5%	/	/
Cc1cc(Nc2ccc(C(C)C)cc2)n2ncnc2n1	-3%	/	-2%	-1%	/	?
C[C@@H](CN(C)C)CN1c2ccccc2CCc2ccccc21	?	i	-4%[25.6 µM]	2%[25.7 µM]	i	-11%[17.1 µM]
CCN1C(=O)C2C(c3ccc(O)c(OC)c3)NC(C)(C(=O)OC)C2C1=O (stereo not drawn)	2%	2.1e-08M*	-2%	-3%	1.4e-08M*	-1%
COc1cc(C(=O)Nc2cccc3ncccc23)cc(OC)c1OC	-4%	5.7e-07M*	25µM*	1%	5.1e-07M*	?
C=CCn1c(SCc2nc3ccccc3[nH]2)nnc1-c1ccncc1	5%	1.5e-08M*	?	5%	1.2e-08M*	?
Cc1ccc(-c2nnc3sc(-c4ccncc4)nn23)cc1	-5%	?	-6%	1%	?	?
COCC(=O)N1CCC2(CCN(Cc3nccs3)CC2)CC1	-7%	i	1%	3%	i	1%
CC1CCN(c2oc(-c3ccccc3Cl)nc2C#N)CC1	/	3.1e-08M*	/	/	4.6e-08M*	/
O=C(c1cccc(F)c1)N1CCC2(CCN(Cc3ccncc3)CC2)CC1	12%	i	-1%	-1%	i	3%
O=C(c1ccco1)N1CCC2(CC1)CCN(c1cccc(-c3ccccc3)c1)CC2	0%	i	-12%	2%	i	-14%
Cc1ccccc1-c1cc(-c2ccccc2O)n[nH]1	-10%	i	-22%	0%	i	1%
CCN1C(=O)[C@@H]2[C@H](C1=O)[C@@H]1C[C@H]3C(=O)N(CC)C(=O)[C@H]3[C@@H]3C1=C(C(=O)N1C(=O)O/C(=N\CC4CC4)[C@]31C)[C@@H]2C	/	/	1%	0%	/	/
CN(C)C(=O)c1ccc(-c2cncnc2NCCc2cnc[nH]2)cc1	7%	i	-3%	-1%	i	-11%
CC(=O)NCCNc1nc(-c2cccnc2)nc2ccccc12	3%	i	8%	3%	i	7.9µM*
Cc1sc2nc(SCC(=O)N(CCO)CCO)n(C3CCCCC3)c(=O)c2c1C	7%	/	-4%	1%	/	13µM*
Clc1ccccc1-c1nccc(NCc2ccccc2)n1	2%	i	1%	0%	i	-10%
O=C(O)CCc1ccc(-c2ccc(Br)cc2)o1	?	i	?	1%	i	?
CCN(CC)CCCN(Cc1cc2cc(OC)ccc2[nH]c1=O)C(=O)Nc1ccc(F)cc1	-3%	1.3e-07M*	?	0%	1.7e-07M*	8%
O=S(=O)(c1ccccc1)N1CCC2(CCN(c3ccncc3)CC2)CC1	8%	i	3%	2%	i	28%
CCOC(=O)c1sc(-c2ccc(OC)cc2)cc1N	10%	2.3e-08M*	?	-1%	2.5e-08M*	21%
N[C@H](Cc1cc(I)c(Oc2cc(I)c(O)c(I)c2)c(I)c1)C(=O)O	?	i	?	1%[25.7 µM]	i	-5%[17.1 µM]
CCCCOc1ncnc2c1[nH]c1ccccc12	19%	?	7.9µM*	1%	i	26%
SMILES	HADH2 inhib	A350 autofl	HSD17B inhib	AID923	4MU fluor	CRE Fsk mod
O=C(O)COc1cccc(-c2ocnc2-c2nc(-c3ccccc3)c(-c3ccccc3)o2)c1	4%	/	32µM*	-3%	/	?
COc1ccc2[nH]cc(CCNc3cc(-c4c(C)noc4C)ncn3)c2c1	-24%	i	-11%	2%	i	?
COc1ccc(CC(=O)c2ccc(O)cc2O)cc1	/	/	0%	-3%	/	/
NC(=O)c1nn(-c2ccccc2)nc1NC(=O)CN1CCCCC1	-3%	i	?	0%	i	15%
CCCn1c(C)nc2c(N3CCCN(Cc4ccccc4)CC3)nc(C)nc21	12%	/	-4%	5%	/	?
COc1ccccc1-c1cc(C(F)(F)F)nc(NCc2ccco2)n1	-16%	?	25µM*	-2%	?	15%
Cc1nn(Cc2ccc(Cl)cc2)c(C)c1NC(=O)c1cc(-c2ccc3c(c2)OCO3)on1	-1%	1.9e-08M*	-5%	-1%	2.1e-08M*	?
COC(=O)c1ccc2[nH]c(C)c(CN3CCCC3)c(=O)c2c1	?	5.1e-08M*	25µM*	18%	3.6e-08M*	-7%
COc1cccc(-c2nc(NCc3ccccc3)c3ccccc3n2)c1	-8%	i	?	9%	i	-14%
CC(=O)N1CCC2(CC1)CN(c1cccc(-c3ccccc3)c1)C2	-7%	i	32µM*	2%	i	9%
Nc1ccc(-c2nc3ccccc3[nH]2)cc1	32µM*	/	32µM*	-3%	/	-16%
COc1cccc(-c2nc(NCc3cccnc3)c3ccccc3n2)c1	9%	i	10%	1%	i	13µM*
NC(N)=NCCCCN=C(N)N	-2%	i	7%	-6%	i	-1%
NC(=O)c1nsc(C(=O)N(CC(=O)NCc2ccc3c(c2)OCO3)C2CCCCC2)c1N	-2%	6.8e-08M*	?	3%	7.2e-08M*	-8%
COc1cc2c(cc1OC)-c1cc(OCCN3CCOCC3)nc(=O)n1CC2	3.2µM*	2.9e-07M*	25µM*	7%	5.3e-07M*	7.9µM*
O=S(=O)(c1ccc2c(c1)OCCO2)N1CCN(c2cccc(Cl)c2)CC1	5%	i	-2%	0%	i	?
CCOC(=O)CSC1=Nc2ccccc2C2=NC(CC(=O)NCc3ccc(OC)cc3)C(=O)N12 (stereo not drawn)	-16%	1.7e-08M*	-16%	-1%	1.9e-08M*	?
COc1ccc2[nH]c(=O)c(C(c3nnnn3C3CCCCC3)N3CCN(C)CC3)cc2c1 (stereo not drawn)	-5%	1.5e-06M*	16µM*	19%	9.1e-07M*	-1%
Cc1ccc(Cl)cc1N1CCN(C(=O)c2cn(C)c(=O)c3c2c2ccccc2n3C)CC1	-10%	3.4e-08M*	-25%	1%	3.6e-08M*	?
COc1ccc(C(c2nnnn2C2CCCCC2)N2CCN(c3ccc(OC)cc3)CC2)cc1 (stereo not drawn)	2%	i	6%	0%	i	7.9µM*
CN(C)CC(CN(C)C)c1ccccn1	2%[11.4 µM]	?	2%[11.4 µM]	2%[11.5 µM]	?	-16%[7.6 µM]
COC(=O)c1nc2n(n1)C(c1cccc(Cl)c1)C1=C(CCCC1=O)N2 (stereo not drawn)	-2%	/	37%	0%	/	16%
COC(=O)C1=C(C)N(Cc2ccccc2)C2=C(C(C)=O)C(c3ccccc3)[C@@](O)(C(=O)OC)C(=O)N2C1c1ccccc1 (stereo partly drawn)	3.2µM*!	/	-1%[11.4 µM]	2%[11.5 µM]	/	/
COC(=O)C1=C(C)N(Cc2ccccc2)C2=C3C(=O)CCCC3[C@@](O)(C(=O)OC)C(=O)N2C1c1ccccc1 (stereo partly drawn)	9%[11.4 µM]	/	3%[11.4 µM]	2%[11.5 µM]	/	/
